# Laboratory results taken from PubChem BioAssay (NCATS).
# Results filed as inconclusive are left out. A call without a number means that no potency is given here. Activity calls are given as the source filed them. The call rests on the fitted dose curve; in most records, active means well fitted activation curve with a large enough effect; inconclusive means small, poorly fitted or top-dose-only effect, or effect the other way; inactive means flat fitted curve, though single readings scatter.
# Test: Cellular Toxicity (caspase-3) NIH 3T3 (AID 666);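 further: caspase signal read after 16 h compound exposure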
# Details: NIH 3T3 caspase-3 activation, apoptosis/toxicity; series mostly up to 92.2 µM
# Excerpt: NIH Chemical Genomics Center [NCGC]
# NIH Molecular Libraries Screening Centers Network [MLSCN]
# National Institutes of Environmental Health Sciences [NIEHS]
# National Toxicology Program [NTP]
# We have developed a 1536-well cell-based assay for quantitative high throughput screening (qHTS) against a number of cell lines to determine in vitro caspase 3/7 of small molecules. This particular assay uses the NIH 3T3 cell line which is derived from mouse fibroblasts.
# NCGC Assay Protocol Summary:
# The Caspase-Glo 3/7 assay (Promega) is a homogeneous method to measure caspase-3 and caspase-7 activities in cultured cells. The quantitation of caspase 3/7 activity is based on the cleavage of a peptide-aminoluciferin substrate. After caspase cleaves the substrate the free aminoluciferin is liberated and serves as the substrate of luciferase, which generates the light. The luminescent signal is proportional to amount of caspase 3/7 activity present.
# Using the Caspase-Glo 3/7 assay, the amount of caspase 3/7 activity was measured in the NIH 3T3 cell line with complete culture medium following compound treatment for 16 hours. The assay was performed in opaque white 1536-well plates. In the screen, tamoxifen and doxorubicin were used as positive controls. Library compounds were measured for their ability to cause the activation of caspase 3/7 in the cell line, as reflected by an increase in luminescence signal, in a concentration-dependent manner. Data were normalized to the controls for basal activity (DMSO only) and 100% stimulation (100 uM tamoxifen). AC50 values were determined from concentration-response data modeled with the standard Hill equation.
# qHTS protocol for caspase 3/7 assay in NIH 3T3 cells
# [Step] [Parameter] [Value] [Description]
# 1. Reagent; 5 uL; 1000 NIH 3T3 cells/well
# 2. Time; 5 hr; 37 °C incubation
# 4. Controls; 23 nL; Tamoxifen 0.23 uM to 100 uM & Doxorubicin 7.0 pM to 100 uM
# 5. Time; 16 hr; 37 °C incubation
# 6. Reagent; 5 uL; Caspase-Glo 3/7 reagent
# 7. Time; 20 min; Room Temperature
# 8. Detection; Luminescence; Viewlux plate reader
# Keywords: caspase 3/7, apoptosis, NIH 3T3 cell line, luminescence, NTPHTS, NTPHTS_NCGC, NIEHS, EPA, DSSTox, MLSMR, MLSCN, NIH Roadmap, qHTS, NCGC
row,SMILES,Potency
1,CCOC(=O)c1ccccc1C(=O)OCC,inactive
2,O=Cc1ccco1,inactive
3,C[C@H]1CC[C@@H]2[C@@H](C)[C@H]3[C@H](C[C@H]4[C@@H]5CC=C6CC(O[C@@H]7O[C@H](CO)[C@H](O)[C@H](O[C@@H]8O[C@H](CO)[C@@H](O)[C@H](O)[C@H]8O)[C@H]7O[C@H]7O[C@@H](C)[C@H](O)[C@@H](O)[C@H]7O)CC[C@]6(C)[C@H]5CC[C@]34C)N2C1 (stereo not given in full),inactive
4,ClC(Cl)(Cl)Cl,inactive
5,O=C(O)C(Cl)(Cl)Cl,inactive
6,O=C1C2CC=CCC2C(=O)N1SC(Cl)(Cl)Cl (stereo not given),inactive
7,O=[N+]([O-])c1ccccc1,inactive
8,NNC(N)=O,inactive
9,O=[N+]([O-])c1ccc(F)c([N+](=O)[O-])c1,inactive
10,C[C@H]1CCC[C@H](O)CCCCCc2cc(O)cc(O)c2C(=O)O1,inactive
11,ClCC1CO1 (stereo not given),inactive
12,CCCCCl,inactive
13,ClC=C(Cl)Cl,inactive
14,[Cl-].[Cl-].[Hg+2],inactive
15,CC(C)CCON=O,inactive
16,COC1=CC(=O)O[C@@H](/C=C/c2ccccc2)C1,inactive
17,O=C1C=CC(=O)C=C1,inactive
18,COc1ccc2c(c1OC)C(=O)OC2C1c2cc3c(cc2CCN1C)OCO3 (stereo not given),inactive
19,C=CCN=C=S,inactive
20,CC(C)Nc1ccc(Nc2ccccc2)cc1,inactive
21,[O]=[Cd],inactive
22,C[C@]12CCC(=O)C[C@@H]1CC[C@@H]1[C@@H]2CC[C@]2(C)[C@@H](O)CC[C@@H]12,inactive
23,CC(C)(C)c1cc(O)ccc1O,inactive
24,Oc1cc(Cl)c(Cl)cc1Cl,inactive
25,O=C/C=C/c1ccccc1,inactive
26,CCCCCCCCOC(=O)c1ccccc1C(=O)OCCCCCCCC,inactive
27,S=C=S,inactive
28,O=C1CCO1,inactive
29,O=CC=O,inactive
30,Clc1ccccc1Cl,inactive
